Source: PubChem (Broad Institute)
Hits are enriched below; roughly 1.2% of the tested compounds scored in any of these assays.
Glyco luc inh = blocks N-linked glycosylation in D54 reporter cells. 0.23% of 360,000 active. D54 ERlucT glycosylation luciferase reporter, 24 h; percent of 100 nM tunicamycin response. reporter increase, % at 12.5 µM. AID 588692;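 active means mean luciferase reporter signal, scaled so untreated is 0 and the glycosylation-blocking control 100, at or above a set limit in every replicate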;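 further: luciferase carries N-glycosylation sites so blocking glycosylation raises the light; 0% = median of neutral control wells and 100% = median of 100 nM tunicamycin wells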
RAD52 anneal inh = blocks human RAD52 DNA annealing | 0.46% of 360,000 active | inhibition, % at 18.7 µM | AID 651710 | P43351 | recombinant RAD52 DNA annealing, FRET fluorescence;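 active means every replicate showing at least 50% inhibition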
CASP6 VEID inh = caspase-6 (human) enzyme inhibition; AID 686996; inhibition, % at 12.5 µM; P55212; purified caspase-6, Z-VEID-R110 cleavage fluorescence; 0.53% of 350,000 active;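 active means mean inhibition across replicates at least about 35%, with every replicate also reaching that limit, limit read from the data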;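 further: 0% = median of neutral control wells and 100% = no fluorescence left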
Target sequence (P55212 24-179 limits assumed): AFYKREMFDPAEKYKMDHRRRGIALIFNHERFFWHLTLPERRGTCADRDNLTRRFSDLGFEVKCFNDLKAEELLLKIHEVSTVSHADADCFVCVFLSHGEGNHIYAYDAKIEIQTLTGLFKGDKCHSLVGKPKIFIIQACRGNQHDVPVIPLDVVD
Target sequence (P55212 194-293 limits assumed): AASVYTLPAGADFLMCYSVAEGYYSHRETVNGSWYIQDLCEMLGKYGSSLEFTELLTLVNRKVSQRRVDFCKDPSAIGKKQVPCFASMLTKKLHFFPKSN
RAD54 inh = blocks human RAD54 Holliday junction branch migration. FAM/BHQ fluorescence. 0.14% of 360,000 active. inhibition, % at 10.4 µM;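 active means mean normalized replicate activity at least 40 and at least half of replicates scoring 40 or more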;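 further: 0% = median of neutral control wells and 100% = median of positive control wells; inhibitors cause a drop in the FAM fluorescence signal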
NSD2 HMT inh = NSD2 (human) methyltransferase inhibition; O96028; NSD2 peptide methylation, AlphaScreen, 120 min; inhibition, % at 12.5 µM; 0.54% of 310,000 active; AID 743445; in the data active means inhibition above about 50%
The depositor's hits bear a star; . = no result shown; ! = a repeat was not active.

SMILES | Glyco luc inh | RAD52 anneal inh | CASP6 VEID inh | RAD54 inh | NSD2 HMT inh
CN(C)CCCN(C(=O)c1ccc(C(=O)c2ccccc2)cc1)c1nc2ccc(F)cc2s1 | -3 | 49 | 10 | 13 | 6
C[C@H](CO)N1C[C@H](C)[C@@H](CN(C)Cc2ccc(Oc3ccccc3)cc2)Oc2ccc(NS(=O)(=O)c3cn(C)cn3)cc2C1=O | . | 18 | 0 | 5 | .
COc1ccc2c3c(n(C)c2c1)[C@H](CO)N(C(=O)Nc1ccc(F)cc1)CC31CCN(Cc2ccccc2F)CC1 | . | 55* | 0 | . | .
CCc1nnc(NC(=O)c2ccc(COc3ccc(C)cc3)o2)s1 | 2 | . | . | -11 | -6
CCCn1c2c(c(O)c(C(=O)NC)c1=O)CCCC2 | 1 | . | . | -3 | 0
N#Cc1c(/N=C/c2ccc(-c3ccccc3C(=O)O)o2)sc2c1CCCC2 | 0 | -26 | 57* | 7 | 45
CCCNC(=O)N1CC2(CCN(C(=O)CN(C)C)CC2)c2c(n(C)c3cc(OC)ccc23)[C@@H]1CO | . | 4 | -1 | . | .
Cc1ccc(S(=O)(=O)N(C)C[C@@H]2Oc3cc(C#Cc4ccccc4)ccc3S(=O)(=O)N([C@@H](C)CO)C[C@@H]2C)cc1 | . | -10 | 39* | -5 | .
COc1cccc(-c2nc(NCC3CCCO3)c3ccccc3n2)c1O (stereo not given) | 3 | . | . | 10 | -1
O=C(O)CN1C(=O)c2cccc3c(Br)ccc1c23 | 1 | -21 | 2 | 1 | -2
C[C@@H](NC(=O)c1ncn2c1c(=O)[nH]c1ccc(Br)cc12)c1ccccc1 | 33* | -7 | -3 | -5 | .
O=C(CN1C(=O)c2ccccc2C1=O)Nc1cccc2cccnc12 | 1 | -8 | -2 | 3 | .
C[C@H]1CN([C@@H](C)CO)C(=O)c2cc(C#Cc3cccnc3)cnc2O[C@H]1CN(C)S(=O)(=O)c1ccccc1F | . | 13 | -2 | -1 | .
Cc1ccc(NC(=O)c2ocnc2C)cc1Cl | 1 | -9 | 59* | -1 | -4
O=C(O)c1ccc(-n2cccc2/C=C2/NC(=O)N(c3cccc(Cl)c3)C2=O)cc1 | 0 | -36 | 81* | . | .
O=S(=O)(c1ccc(F)cc1)N1[C@@H]2CNC[C@H]1C2c1ccc(-c2cccc(F)c2)cc1 (stereo not given in full) | . | 38 | -1 | . | .
COc1ccc(CN(C)C[C@@H]2Oc3c(NC(=O)c4cnccn4)cccc3C(=O)N([C@@H](C)CO)C[C@H]2C)cc1 | . | -7 | -1 | 9 | .
C[C@@H]1CN([C@H](C)CO)S(=O)(=O)c2ccc(C#Cc3ccccc3)cc2O[C@@H]1CN(C)C(=O)CN(C)C | -1 | 68* | -5 | 17 | .
COc1cc(N)c(Br)cc1C(=O)O | 1 | -6 | 1 | 0 | 10
CC1CCCCC1NS(=O)(=O)c1ccc(S(=O)(=O)N2CCN(CCC#N)CC2)cc1 (stereo not given) | -3 | -14 | 45* | -8 | .
COC(=O)c1ccc(/C=N\N2CCN(Cc3ccc(C)cc3)CC2)cc1 | 1 | -10 | -7 | -10 | 1
COC(=O)CN1C(=O)COc2ccc(S(=O)(=O)N3CCCC3)cc21 | 1 | -6 | 0 | -6 | 3
COC(=O)N(C)C[C@@H]1OCc2ccccc2-c2ccccc2C(=O)N([C@H](C)CO)C[C@H]1C | . | 3 | -1 | -10 | .
O=C(O)CCCC(=O)OCCCc1cc2ccccc2c(=O)o1 | . | -8 | 37* | . | .
OC(c1ccc(F)cc1)c1ncc(-c2ccccc2F)[nH]1 (stereo not given) | 0 | -6 | 39* | 10 | 1
Cc1ccc(/C=C2/SC(=S)N(C3CCCCC3)C2=O)o1 | 4 | -32 | -1 | -2 | .
COc1cccc(/C=C/C(=O)c2ccc(NC3=NCCCS3)cc2)c1 | 10 | 32 | 2 | . | 18
O=C(O)c1cccc(Cn2c(Cl)c(/C=N/NC(=O)c3cc4ccccc4cc3O)sc2=O)c1 | 1 | -48 | 42* | -20 | 34
Cc1ccc(NC(=O)CSCc2ccco2)cc1 | -1 | -7 | 4 | . | 3
CC(C)NC(=O)Nc1ccc2c(c1)C(=O)N([C@@H](C)CO)C[C@@H](C)[C@@H](CN(C)C(=O)Nc1cccc3ccccc13)O2 | . | -6 | 46* | 0 | .
